Screening results (PubChem BioAssay)
HPGD inh – qHTS Assay for Inhibitors of HPGD (15-Hydroxyprostaglandin Dehydrogenase); 150,000 tested, 4.3% active; 15-hydroxyprostaglandin dehydrogenase [NAD(+)] (Homo sapiens), P15428; Potency, µM, most hits filed as inhibitors; purified HPGD, NADH fluorescence kinetic, PGE2 substrate
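20 nM HPGD preincubated 15 min at room temperature with compound in 50 mM Tris-HCl pH 8, 0.01% Tween 20. Started with 1 mM NAD+ and 30 uM prostaglandin E2; NADH fluorescence (360/450 nm) read 5 times over 30-s intervals, last minus first.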
IMPase inh – qHTS Assay for Identifying the Cell-Membrane Permeable IMPase Inhibitors; Inositol monophosphatase 1 (Rattus norvegicus), P97697; CHO-M1 cells, IP1 accumulation, HTRF TR-FRET ratio; inhibition (IP1 accumulation), % at 46.1 µM; 120,000 tested, under 10 active; active = well fitted curve in the direction sought with a large enough effect in the signal ratio, not every such curve was filed as active; inconclusive = small, poorly fitted or top-dose-only effect, or a change in a side signal; inactive = no such curve, though single readings can be large or run the other way; the % refers to the signal ratio;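 note: cells stimulated with carbachol in lithium chloride buffer; higher means more IMPase inhibition seen as more IP1 and lower FRET ratio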
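CHO-M1 cells (CHO stably expressing M1 receptor), compound up to 46 uM final, stimulated with carbachol (50 uM as added) in buffer with 50mM LiCl, pH 7.4, 30 min at 37C. Cytosolic IP1 read by TR-FRET; AC50 from Hill fits.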
ALDH1A1 block – qHTS Assay for Inhibitors of Aldehyde Dehydrogenase 1 (ALDH1A1); 220,000 tested, 7.3% active; Potency, µM (highest dose often 75.3 µM), usual class: inhibitors; Purified ALDH1A1, NADH fluorescence, propionaldehyde substrate; AID 1030, 2008
Target sequence (P00352 whole entry, looked up): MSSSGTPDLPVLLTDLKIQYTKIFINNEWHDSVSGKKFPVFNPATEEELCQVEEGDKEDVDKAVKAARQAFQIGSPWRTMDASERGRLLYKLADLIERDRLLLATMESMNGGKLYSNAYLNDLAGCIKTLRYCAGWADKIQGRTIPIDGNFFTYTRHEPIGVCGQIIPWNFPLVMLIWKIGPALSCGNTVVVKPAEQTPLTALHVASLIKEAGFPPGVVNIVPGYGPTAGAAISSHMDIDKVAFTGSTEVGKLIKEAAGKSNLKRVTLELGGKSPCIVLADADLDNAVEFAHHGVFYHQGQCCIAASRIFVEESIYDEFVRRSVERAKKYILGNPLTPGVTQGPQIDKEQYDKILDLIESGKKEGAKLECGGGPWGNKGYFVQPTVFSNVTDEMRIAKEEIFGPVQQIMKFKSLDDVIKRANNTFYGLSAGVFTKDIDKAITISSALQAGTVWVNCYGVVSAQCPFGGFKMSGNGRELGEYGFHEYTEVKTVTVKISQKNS
Numbers stand for hits; 0 = inactive; ? = inconclusive; - = no result shown; [ ] = another dose, or the depositor's remark. Shown are actives, neighbours in structure and some others; about 9% of the full set was active somewhere. Unless noted, calls come from the whole dose curve; as a rule, active = well fitted inhibition curve with a large enough effect (not every such curve was filed as active); inconclusive = small, poorly fitted or top-dose-only effect, or another doubt; inactive = no such curve, though single readings can be large or run the other way.

SMILES | HPGD inh | IMPase inh | ALDH1A1 block
c1ccc2c(N3CCCCCC3)nc(-c3ccncc3)nc2c1 | 0 | 0 | 0
CCn1c(CNc2ccc(F)cc2)nnc1SCC(=O)N1CCCc2ccccc21 | 0 | 0 | ?
COC(=O)c1ccc(OCCn2cnc3ccccc3c2=O)cc1 | 0 | 0 | 0
O=C(CSc1nc2ccccc2o1)c1cc2ccccc2oc1=O | 0 | 0 | 0
CSCC[C@H](NC(=O)Nc1ccc(Oc2ccccc2)cc1)C(=O)O | - | - | 0
CCNC(=O)c1oc2c(c1C)C(=O)CC(C)(C)C2 | 0 | 0 | 0
O=C(O)CC1COc2ccccc2N1C(=O)c1ccccc1Cl (stereo not drawn) | - | - | 0
Oc1ccc(/C=N/NC(=S)NCC2CCCO2)cc1 (stereo not drawn) | 0 | 0 | 0
CC(Sc1ccccc1)C(=O)NN=C1CCCCCCC1 (stereo not drawn) | - | - | 0
C/C(=N\NC(=S)NC1CCCCC1)c1ccc(O)cc1 | - | - | 14.1µM
COc1ccc(NC2=C(Cl)C(=O)N(CCc3ccccc3)C2=O)cc1 | 0 | 0 | 0
Cc1c(C(=O)OCC(=O)N2CC(C)OC(C)C2)oc2ccc(Br)cc12 (stereo not drawn) | ? | 0 | 0.178µM
CCC(C)/C(C)=N/NC(=O)c1ccc(CSc2nc3ccccc3s2)cc1 (stereo not drawn) | 20µM | - | 20µM
COc1ccc(/C=C/C(=O)NC(=S)NNC(=O)c2cccnc2)cc1OC | 32µM | 0 | 0
CSc1nsc(N/N=C/c2ccc3c(c2)OCO3)c1C#N | - | - | 0
COC(=O)CN1C(=S)N(Cc2ccccc2)C(=O)C1CC(=O)Nc1ccc(Br)cc1 (stereo not drawn) | 0 | 0 | 0
CCn1c(SCC(=O)N2CCc3ccccc3C2)nc2sc(C)c(C)c2c1=O | 0 | ? | 0
O=C(NC(=S)NCCSc1ccccc1)c1cccnc1 | 0 | - | 14µM
COCCNC(=O)[C@@]1(Cc2ccccc2)C=C[C@@H](C)N1C(=O)OC | 0 | - | 0
Cc1scc(C(=O)N2CCN(c3ccc(Cl)cc3)CC2)c1C | - | - | 20µM
O=C(Nc1ccc(C(F)(F)F)cc1)c1csc(-c2ccncc2)n1 | - | - | 0
C/C(=N\NC(N)=O)c1ccccc1Cl | - | - | 0
CC(=NCCc1ccccc1)C1=C(O)COC1=O | 0 | 0 | 0
Cc1noc(C)c1S(=O)(=O)N1CCc2nc(-c3ccccc3)c3c(c2C1)CO[C@@H](C)C3 | 0 | - | 0[13.5 µM]
O=C(c1ccco1)N1CCN(C2CC(=O)N(c3ccccc3)C2=O)CC1 (stereo not drawn) | 0 | 0 | 20µM
SMILES | HPGD inh | IMPase inh | ALDH1A1 block
CCOC(=O)c1ccc(N2CSC3=C(C#N)C(c4ccc(OC)cc4OC)CC(=O)N3C2)cc1 (stereo not drawn) | 0 | 0 | 14µM
Cc1cc(=O)c2n(Cc3ccc(Cl)cc3)nc[n+]2[nH]1 | 0 | 0 | 20µM
CC1(C)Cc2ccccc2-c2nnnn21 | 0 | 0 | 11µM
COc1ccc(C)cc1Nc1cc(C)nc2nc(C)nn12 | 1.41µM | 0 | 0
C=CCn1c(O)c(N=NC(=O)c2ccccc2NS(=O)(=O)c2cccs2)c2ccccc21 | - | 0 | 4.47µM
Cc1ccc(NC2c3ncccc3C(=O)N2Cc2ccc(F)cc2)cc1 (stereo not drawn) | 0 | 0 | 0
CC(C)C(NC(=O)c1ccc(F)cc1)C(=O)OCC(=O)N1CC(=O)Nc2ccccc21 (stereo not drawn) | 0 | - | 0
CC1CCCC(C)N1C(=O)CSc1nc2ccccc2s1 (stereo not drawn) | 2.2µM | 0 | 22µM
CCOc1ccc(C(=O)NCC(=O)OCc2cc(C(C)=O)ccc2OC)cc1 | 0 | 0 | 3.55µM
Cc1ccc(C2=Nc3ccccc3N=C(c3ccc([N+](=O)[O-])cc3)C2)c(O)c1 | 0 | - | 0
CCOc1ccc(NC(=S)Nc2ccccc2C2CC2)cc1 | - | - | 0
Cc1nnc(SC/C=C/c2ccccc2)n(N)c1=O | - | - | 0
CCc1ccc(N(C(C)=O)c2nc(CCl)cs2)cc1 | - | - | 0
O=S(=O)(c1ccccc1)c1cnc(-c2ccccc2)nc1N1CCCCC1 | - | - | 12.6µM
CCOc1ccc2nc(N(CCN(CC)CC)C(=O)c3cccc([N+](=O)[O-])c3)sc2c1 | - | - | 0
Cc1cc(Nc2ccc(C)c(Br)c2)n2nc(C)nc2n1 | ? | 0 | 0
